We go through 93 compounds from PubChem BioAssay AID1986 (Sanford-Burnham Center for Chemical Genomics, 2009).

Out of some 290,000 compounds screened, about 890 (0.31%) were called active. Rule as the data show it: active = inhibition mostly above about 52% (no sharp cut-off); inactive = mostly below about 76%. Shown is part of a subset that was picked to be rich in actives.

The assay can be described thus: inhibitors of HIV fusion peptide binding, primary screen, biochemical, uHTS, fluorescence dequenching (AID 1986). Particulars: cell-free peptide binding, 30 min, stronger effect = higher value.
Where [1] appears, read: measured here: repeat confirmation average inhibition, at 18.6 µM.

For orientation: inhibition means the drop in the measured response relative to a control, in per cent. In the case of `CN(CC(=O)Nc1ccc(C(N)=O)cc1)CC(=O)Nc1ccccc1Br`, the inhibition (at 20 µM) is 0.7% (inactive).
For `Nc1c(C(=O)N/N=C/c2ccccc2Cl)oc2nc(-c3ccccc3)cc(-c3ccco3)c12`, the inhibition (at 20 µM) was 51.3% (active) and the inhibition under setting [1] stood at 69.2%.
Take `O=[N+]([O-])c1cc(/C=N\Nc2nc(-c3ccccc3)cs2)ccc1O`: the inhibition (at 20 µM) was 33.1% (inactive).
As to `Cc1ccc(-n2c3c(cc(C(=O)NC4CCSC4=O)c2=O)C(=O)CCC3)cc1` (stereo unspecified), the inhibition (at 20 µM) was -1.5% (inactive).
The same measure, in the same setting: the result for `CN(C)c1ccc(/C=C/c2nc3ccccc3s2)cc1` reads 3.1% (inactive); that for `COc1ccccc1N=C1NC(=O)/C(=C/c2ccc(N(C)C)cc2)S1`, 52.4% (active).
Same read-out and setting: the result for `COc1cccc(/C=N/NC(=O)c2[nH]c(C)c(C(=O)N/N=C/c3cccc(OC)c3O)c2C)c1O` reads 4.6% (inactive).
Consider `CC1=NOC(=O)/C1=C/c1ccc(O)cc1`, for which the inhibition (at 20 µM) was 0.5% (inactive).
Same read-out and setting: the result for `CCCCCCCCCCCCCCCC[n+]1ccc(C(N)=O)cc1` reads -14.2% (inactive); that for `CCN(CC(=O)Nc1c(F)cccc1F)C(=O)c1ccccc1F`, 0.4% (inactive); that for `Cc1ccc2nc(/C(C#N)=C\c3ccc(N4CCOCC4)o3)[nH]c2c1`, 28% (inactive).
On the same count and under the same terms, the result for `Cc1ccc(S(=O)(=O)N(CC(=O)Nc2ccccc2C(=O)O)c2cccc(Cl)c2C)cc1` reads 52% (active).
The same measure, in the same setting: the value for `COc1ccccc1C(=O)NNC(=O)c1ccc2ccccc2c1` was 0.5% (inactive).
Turning to `CC(/C=C1\SC(=S)N(NC(=O)c2ccc(C)cc2)C1=O)=C\c1ccccc1`, the inhibition (at 20 µM) was 6.4% (inactive).
In the case of `Cc1cccc(N=Nc2c(O)[nH]c3ccc(F)cc23)c1`, the inhibition (at 20 µM) was 95% (active) and the inhibition under setting [1] amounted to 136%.
The corresponding values for `O=C(O)CN1C(=O)/C(=C/c2ccc(SCc3ccccc3)o2)SC1=S` are 73.1% (active) and 105%.
For `CCOc1cc(/C=N/N=C2/NC(=O)C(CC(=O)O)S2)ccc1OCc1ccccc1Cl` (stereo unspecified), the inhibition is, setting by setting: (at 20 µM) 53% (inactive); under setting [1], 36.4%.
Regarding `COc1ccc(-c2csc(NC(=O)c3ccccc3NS(=O)(=O)c3ccc(F)c(F)c3)n2)cc1`, under “at 20 µM”, the inhibition is 65% (active).
Still for that read-out and setting: the result for `O=C1NC(=Nc2ccc(O)cc2)S/C1=C\C=C\c1ccco1` reads 41.3% (inactive).
As for `O=C1/C(=C/c2ccco2)Cc2ccccc21`, the inhibition (at 20 µM) was 29.3% (inactive).
Still for that read-out and setting: the result for `O=C(/C=C/Nc1cccc(F)c1)c1ccco1` reads 1.5% (inactive).
Regarding `COc1ccc2nc(NC(=O)Cn3cnc4c(=O)n(C)c(=O)n(C)c43)sc2c1`, the inhibition (at 20 µM) is 4% (inactive).
As to `CN(C)Cc1c(O)ccc2c1O/C(=C\C=C\c1ccccc1)C2=O`, the inhibition by setting is: (at 20 µM) 77.7% (active); under setting [1], 124%.
As for `CCOc1cc(/C=C2\SC(=Nc3ccc(F)cc3)N(c3ccc(F)cc3)C2=O)ccc1OCC(=O)O`, the inhibition (at 20 µM) was 41.5% (inactive).
In the case of `COc1ccc2cc(/C=C3\SC(=S)NC3=O)c(N3CCOCC3)nc2c1`, under “at 20 µM”, the inhibition was 63.1% (active).
The same measure, in the same setting: the value for `O=C1C(c2cc(=O)c3ccccc3[nH]2)=C(O)c2ccccc21` was -2.1% (inactive); that for `CSc1ncc(CN2CCCC(C(=O)c3ccc(C(C)(C)C)cc3)C2)cn1` (stereo unspecified) was 2.1% (inactive).
Still for that read-out and setting: the value for `O=C(O)C(c1ccccc1)N1C(=O)/C(=C\c2ccc(-c3ccc(Br)cc3)o2)SC1=S` (stereo unspecified) was 143% (inactive).
In the case of `O=C(Nc1ccc(F)cc1)c1oc2ccccc2c1NC(=O)C1CC1`, under “at 20 µM”, the inhibition is -0.2% (inactive).
Same read-out and setting: the result for `Cc1cccc2c(N=O)c(O)[nH]c12` reads 17.9% (inactive); that for `Cc1cccn2c(=O)c3cc(C(=O)NCCCOC(C)C)sc3nc12`, 1% (inactive); that for `COc1ccc(/C=c2\s/c(=C/C(=O)c3ccc(C)cc3)[nH]c2=O)c(OC)c1`, 47.8% (inactive).
The same measure, in the same setting: the result for `O=C1NC(=S)S/C1=C/c1ccc(N2CCOCC2)o1` reads 18.7% (inactive); that for `Cc1ccc(/C=C2\SC(=S)N(C(Cc3ccccc3)C(=O)O)C2=O)cc1` (stereo unspecified), 53.9% (active).
Still for that read-out and setting: the result for `Cc1cc(C)nc(SCc2nc(N)nc(-c3ccccc3O)n2)n1` reads -1.6% (inactive); that for `COc1ccc(CN(CC(=O)NC2CCCC2)C(=O)CN2C(=O)COc3ccccc32)cc1`, 0.4% (inactive); that for `Clc1ccc(Cc2noc(-c3cccs3)n2)cc1`, 1.2% (inactive).
In the case of `C/C=C(\C)CN1CCN(c2ccccc2F)CC1`, the inhibition (at 20 µM) was -0.4% (inactive).
The same measure, in the same setting: the value for `O=C(O)CCN1C(=O)/C(=C/c2ccc(-c3nc4ccccc4s3)o2)SC1=S` was 24.8% (inactive); that for `Cc1cc[n+](-c2[nH]c(=O)sc2/C=N/N=C(\[O-])c2ccncc2)cc1C` was 0% (inactive).
Consider `Cc1ccc(CNCc2ccc3c(c2)OCO3)cc1`, for which the inhibition (at 20 µM) was 2.9% (inactive).
On the same count and under the same terms, the result for `CCN1CC=C2C(C#N)=C(N)C(C#N)(C#N)[C@H](c3cccc(OC)c3OC)[C@H]2C1` reads 61.5% (active); that for `COc1cc(OC)c(/C=N/n2c(C)nnc2C)c(OC)c1`, -1.2% (inactive); that for `Oc1[nH]c2ccc(Br)cc2c1N=Nc1ccc(F)cc1`, 164% (inactive).
As for `O=C1C(=Cc2cccn2-c2ccc(O)cc2)C(=O)c2ccccc21`, the inhibition (at 20 µM) is 63.1% (active) and the inhibition under setting [1] was determined as 70.3%.
In the case of `O=C(COc1ncnc2ccccc12)Nc1cccc([N+](=O)[O-])c1`, the inhibition (at 20 µM) was 0.9% (inactive).
Still for that read-out and setting: the result for `CCCCCCNc1cc2n(c(=O)n1)CCc1cc(OC)c(OC)cc1-2` reads -3.2% (inactive); that for `NC(=O)CC1Nc2cccc3cccc(c23)NC1=O` (stereo unspecified), 57.4% (active).
On the same count and under the same terms, the result for `O=C1C=C(N2CCCCCC2)C(=O)N1c1ccc(Cl)cc1` reads -1.8% (inactive); that for `O=C1/C(=C\c2ccco2)SC(=S)N1C1CCS(=O)(=O)C1` (stereo unspecified), 40.7% (inactive).
On the same count and under the same terms, the value for `Cc1cccc(NC(=O)CC2Nc3cccc4cccc(c34)NC2=O)c1` (stereo unspecified) was -5.8% (inactive); that for `Cc1ccc(C(=O)OCC(=O)N(C)C2CCS(=O)(=O)C2)cc1[N+](=O)[O-]` (stereo unspecified) was -0.5% (inactive).
Turning to `N#C/C(=C/c1ccc(-c2ccccc2)o1)c1nc(-c2cccs2)cs1`, the inhibition (at 20 µM) was 62.6% (active).
For `COc1cccc(/C=c2\sc3nc(-c4cccs4)nn3c2=O)c1OC`, the inhibition (at 20 µM) was 2.8% (inactive).
Consider `Oc1ccc(N=C/C=C/c2cccc(Br)c2)cc1-c1nc2ccccc2s1`, for which the inhibition (at 20 µM) is 61.8% (inactive) and the inhibition under setting [1] turned out to be 5.5%.
Turning to `CN(Cc1nccn1C)C(=O)CC1C(=O)NCCN1Cc1ccc(F)cc1Cl` (stereo unspecified), the inhibition (at 20 µM) was -0.5% (inactive).
The same measure, in the same setting: the result for `CCOc1cccc(C2/C(=C(/O)c3ccc4c(c3)CC(C)O4)C(=O)C(=O)N2CCCn2ccnc2)c1` (stereo unspecified) reads -2.5% (inactive); that for `CCN1C(=O)/C(=C\N2CCCc3ccccc32)SC1=S`, 3.7% (inactive).
`COc1ccc([N+](=O)[O-])cc1/C=N/NC(=O)/C(=C\c1cccs1)NC(=O)c1ccccc1`: the inhibition (at 20 µM) is -1.3% (inactive).
As for `CN(C)CCCNS(=O)(=O)c1ccc(N2CCC(c3ccc(Cl)cc3)=N2)cc1`, the inhibition (at 20 µM) is -4.9% (inactive).
On the same count and under the same terms, the result for `NC(=O)C[n+]1cccc2ccccc21` reads 1.3% (inactive); that for `O=S(=O)(NCc1ccccc1F)NCc1ccccc1F`, -1.9% (inactive).
Take `C[n+]1ccc(/C=C/c2c[nH]c3ccccc23)cc1`: the inhibition (at 20 µM) is 82.6% (active).
Same read-out and setting: the value for `COC(=O)[C@H](Cc1ccccc1)NC(=O)N1Cc2ccccc2C[C@H]1C(=O)OC` was 1.3% (inactive).
Still for that read-out and setting: the result for `O=C(O)c1cc(-c2ccco2)nc2ccccc12` reads 0.1% (inactive); that for `COc1ccccc1-c1nc(S(=O)(=O)c2ccc(Cl)cc2)c(N(C)C)o1`, 0.1% (inactive).
With `CCc1oc2ccccc2c1C(=O)CCN1CCCCC1`, the inhibition (at 20 µM) is -3.9% (inactive).
As for `O=C(CSc1n[nH]c(=O)[nH]c1=O)NC1CCCCC1`, the inhibition (at 20 µM) is -0.2% (inactive).
The same measure, in the same setting: the result for `CN(C)c1ncnc(N(C)C)c1[N+](=O)[O-]` reads -2.4% (inactive); that for `Cc1cccc(Nc2nnc(SCC(=O)NCc3cccs3)s2)c1`, -0.3% (inactive); that for `CCc1cc[n+](-c2nc3ccccc3nc2[N-]S(=O)(=O)c2ccc(Br)s2)cc1`, 96.6% (active).
On the same count and under the same terms, the value for `O=C(CN(Cc1ccc(F)cc1)C(=O)CNS(=O)(=O)c1ccc(F)cc1)NCc1ccco1` was 1.3% (inactive); that for `Cc1cc(C(F)F)n2ncc(C(=O)NC3CCCCCC3)c2n1` was 3.7% (inactive); that for `COc1cc2c(cc1NC(=S)NC(=O)/C=C/c1ccc(OC)c(OC)c1)oc1ccccc12` was 1.2% (inactive).
On the same count and under the same terms, the result for `O=C(Cn1cnc2c(nnn2-c2ccccc2)c1=O)NCCc1ccccc1` reads 1.1% (inactive); that for `O=C(/C=C/c1ccco1)Nc1cc(Cl)ccc1C(=O)O`, 74.9% (active).
In the case of `c1ccc2[nH]c3cc4ncnc4cc3nc2c1`, the inhibition was 59.7% (active) (at 20 µM) and 95.9% under setting [1].
In the case of `CCOC(=O)c1cc(CC)sc1NC(=O)COc1ccc2c(C)cc(=O)oc2c1`, the inhibition (at 20 µM) was -0.1% (inactive).
Consider `CCNC(=O)COc1ccc(OCc2ccccc2)cc1`, for which the inhibition (at 20 µM) was 2% (inactive).
The same measure, in the same setting: the result for `CNc1ccc(Br)cc(C(=O)/C=C/c2ccc(Cl)cc2Cl)c1=O` reads 61.5% (active); that for `O=C(Nc1ccccc1C(=O)O)/C(=C/c1ccc([N+](=O)[O-])cc1)NC(=O)c1ccc(Br)o1`, 20.5% (inactive); that for `CSc1ccc(CNCc2ccc3c(c2)OCO3)cc1`, 3.5% (inactive).
Take `COc1ccc(OC)c(/C=N/NC(=O)CNC(=O)c2cccc3ccccc23)c1`: the inhibition (at 20 µM) is -1.3% (inactive).
The same measure, in the same setting: the result for `Cc1cccc(NC(=O)CN2C(=O)N/C(=C/c3ccc(-c4cccc(C(=O)O)c4C)o3)C2=O)c1` reads 28.4% (inactive); that for `O=C(Nc1cc(S(=O)(=O)N2CCOCC2)ccc1N1CCOCC1)c1cccc(S(=O)(=O)N2CCCCC2)c1`, 0.7% (inactive); that for `Cc1c(NC(=O)c2ccc(Cl)s2)c(=O)n(-c2ccccc2)n1C`, 0.5% (inactive).
The same measure, in the same setting: the result for `CCOC(=O)c1c(NC(=O)CSc2ncn[nH]2)sc(C(=O)NC)c1C` reads -0.5% (inactive).
Turning to `COC(=O)CCSCC(=O)Nc1ccc(S(=O)(=O)N2CCOCC2)cc1OC`, the inhibition (at 20 µM) is 0.8% (inactive).
For the compound `COCCCN(C(=S)NC(=O)C(C)(C)C)c1c(N)n(Cc2ccccc2)c(=O)[nH]c1=O`, where the note is “at 20 µM”, the inhibition is -2.2% (inactive).
The same measure, in the same setting: the value for `CN(C)C(=O)c1ccc(-c2cc(C(F)(F)F)nn2C)s1` was -1.2% (inactive); that for `COc1ccccc1C(=O)Nc1ccccn1` was 0.9% (inactive).
The same measure, in the same setting: the result for `Cc1ccc(OCC(=O)N/N=C\c2ccc(-c3cccc(C(=O)O)c3)o2)c(C)c1` reads 56.8% (active); that for `Cc1c(C(=O)OCC(=O)N(C)c2ccccc2)oc2ccccc12`, 1.2% (inactive).
